# Test results taken from the supplement of paper PMC6555819.
# How the values were obtained:
# Assay in all cases: PBM binding z-score (relative to random genomic background probes); higher = stronger binding; sequences stand for … in GC…GCGATTGACAGCGTAGAATGAAGG
# [1] = test system: PPARg:RXRa DBDmut IVT, anti-RXR (DBD mutation: RXRa K156A/R161A, NR concentration 270 nM, RXRa partner concentration 90 nM)
# Method in brief: (§1)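 The probes on custom Agilent 4×180K protein-binding microarrays were double-stranded, with 34-nt variable regions bearing direct-repeat seeds, single-nucleotide variants, half-site ablations and random human genomic background sequences. Incubation lasted 1 h with ligand-free nuclear receptor dimers in PBS pH 7.4, 2% milk, 0.02% Triton X-100, 1 mM DTT, 0.2 mg/mL BSA and 0.4 mg/ml salmon testes DNA. Antibodies against each partner (one per run) detected bound dimers, and fluorescence scans were regression-normalized. Binding z-scores take the random background probes as reference.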
# [2] = test system: PPARg:RXRa IVT, anti-PPARg (NR concentration 270 nM, RXRa partner concentration 90 nM)
# Method in brief: as §1
# [3] = test system: PPARg DBDmut:RXRa IVT, anti-PPARg (DBD mutation: PPARg1 K132A/R137A, NR concentration 270 nM, RXRa partner concentration 90 nM)
# Method in brief: as §1
# [4] = test system: PPARg DBDmut IVT, anti-PPARg (DBD mutation: PPARg1 K132A/R137A, NR concentration 270 nM)
# Method in brief: as §1
# [5] = test system: PPARg homodimer (NR concentration 180 nM)
# Method in brief: as §1
# [6] = test system: PXR:RXRa (NR concentration 270 nM, RXRa partner concentration 90 nM)
# Method in brief: as §1
# [7] = test system: PXR homodimer (NR concentration 270 nM)
# Method in brief: as §1
# [8] = test system: RARa:RXR (NR concentration 270 nM, RXRa partner concentration 90 nM)
# Method in brief: as §1
# [9] = test system: RARa homodimer (NR concentration 270 nM)
# Method in brief: as §1
# [10] = test system: RARb:RXRa (NR concentration 270 nM, RXRa partner concentration 90 nM)
# Method in brief: as §1
# [11] = test system: RARb homodimer (NR concentration 270 nM)
# Method in brief: as §1
# [12] = test system: RARg:RXRa (NR concentration 270 nM, RXRa partner concentration 90 nM)
# Method in brief: as §1
# [13] = test system: RARg homodimer (NR concentration 270 nM)
# Method in brief: as §1
# [14] = test system: RXRa DBDmut IVT, anti-RXR (DBD mutation: RXRa K156A/R161A, NR concentration 90 nM)
# Method in brief: as §1
# [15] = test system: RXRa homodimer (NR concentration 180 nM)
# Method in brief: as §1
# [16] = test system: THRa:RXRa (NR concentration 90 nM, RXRa partner concentration 90 nM)
# Method in brief: as §1
# [17] = test system: THRa homodimer (NR concentration 90 nM)
# Method in brief: as §1
# [18] = test system: VDR homodimer (NR concentration 270 nM)
# Method in brief: as §1
Sequence,PBM binding z-score [1],PBM binding z-score [2],PBM binding z-score [3],PBM binding z-score [4],PBM binding z-score [5],PBM binding z-score [6],PBM binding z-score [7],PBM binding z-score [8],PBM binding z-score [9],PBM binding z-score [10],PBM binding z-score [11],PBM binding z-score [12],PBM binding z-score [13],PBM binding z-score [14],PBM binding z-score [15],PBM binding z-score [16],PBM binding z-score [17],PBM binding z-score [18]
CATACAGGGTCAGCTAGGGCAGAGTAGGGACGGC,1.09,2.7,1.4,-0.307,2.1,2.54,0.343,3.11,0.618,4.28,3.44,4.4,4.87,1.33,4.24,3.69,0.984,2.1
CGTCCAAGGTCGGCAGGTCAGTGAAAGCGACGTG,-0.305,0.214,-0.718,-1.66,0.288,1.23,-0.703,1.88,-0.686,3.17,3.1,3.38,3.66,1.36,2.08,2.13,0.0758,0.171
AGAATGAGGTTATTAAGCTCAGGGAATTGCGGTC,2.58,1.95,0.589,0.126,-0.0657,0.757,-0.286,0.948,-0.655,1.09,0.163,0.737,0.334,2,1.6,1.99,0.104,0.783
CGTCAAAGTTCAAAGTAACGTAACAGAAAGCAGC,0.465,1.58,1.23,1.35,3.3,4.68,3.73,3.43,1.73,4.9,3.42,5.52,5.99,4.98,4.88,1.72,-0.272,4.15
CCGACTGGGGCAGCAAGGTTACCATACCATCCGG,1.54,2.54,-0.529,-1.62,0.27,0.264,-0.339,0.662,-0.434,1.39,1.52,0.772,0.82,-0.746,0.706,1.21,0.373,0.0128
ACCTCTAGGTAAGACTCAGTTCAGTGAAGAACGC,1.32,0.243,-0.124,-0.421,0.121,0.405,0.515,0.112,-0.37,-0.0918,0.0203,-0.0549,-0.0332,0.371,-0.0186,0.243,0.088,0.678
ATCTCTAGGTCACAAGTTCAGTGAAAGAGAGGAC,6.82,6.99,2.94,2.5,2.82,3.7,2.65,3.86,1.69,4.5,4.24,5.58,6.02,2.17,4.04,3.4,2.36,3.53
GGAACGAGGGAATTCGAGTTGATAGCATGGCGAT,-0.111,-0.244,-0.28,0.0147,-0.611,-0.165,-0.439,-0.36,-0.411,-0.688,-0.928,-0.376,-0.201,-0.589,-0.105,0.1,-1.07,-0.525
CCTACTGGGCCAAAAAGATCATTGATGCCGATAA,3.14,2.44,-0.679,-0.158,0.38,-0.395,-0.298,-0.562,0.184,-0.239,-0.443,-0.189,0.104,-0.443,-0.145,-0.348,-0.71,-0.266
AGAATTAGGTTATACGTAGATCAGGGAAGAAAGT,6.81,4.61,1.46,1.36,1.25,0.291,0.914,0.687,0.896,0.776,0.51,0.538,0.552,0.428,0.592,0.759,0.539,0.454
CGTCCAAGGTCAAAGGTCAGTTAAGAGATGACGG,3.55,5.71,1.21,-0.205,3.01,6.49,1.86,8.28,1.38,6.2,5.64,8.47,7.74,3.83,9.85,5.11,2.91,3.63
CCGACCGGGGCAAGGTTACCATAACGCACAGCCA,0.434,0.22,-0.24,-0.801,0.684,0.376,-0.0438,1.28,0.236,1.97,1.54,1.65,1.73,-0.596,1.39,1.64,0.837,0.12
AGAATGAGATTAAGATCAGGGAAACAGAATACAT,-0.828,-0.427,0.0625,0.018,0.131,-0.366,0.121,-0.347,-0.129,-1.06,-0.523,0.0579,0.312,-0.493,-0.0987,-0.0153,-0.567,-0.0769
CCTAGTTGGTCAGGAGGTCAGACACCGGATATGA,1.06,2.24,0.271,0.265,2.85,2.7,0.934,3.13,1.66,2.92,3.57,3.8,3.09,0.173,2.74,2.43,1.11,1.42
CCTTATGGGTCACTCCAGGTTATAGCATCGGAGT,5.51,5.56,1.27,1.01,1.61,4.22,0.18,2.9,0.657,3.35,2.87,3.68,3.9,0.586,3.31,4.85,0.288,0.918
CCTAGCAGACCAGGGTCACTCAAGCATTTCGCTT,-0.221,0.416,-0.792,-1.1,0.914,2.63,-0.0947,3.3,-0.0324,2.32,2.68,2.86,1.84,0.63,3.24,2.75,0.798,1.37
AGAACGAGGGCCCGCTGAGTTGATAGCAGAGTAG,-0.75,-0.481,-0.976,-0.618,-1.15,-0.97,-1.05,-1.3,-1.68,-0.616,-1.16,-0.775,-0.722,-0.659,-0.399,-1.6,-0.89,-0.586
TCCTGTAGATCAAAGGTTAAGAAAGCCGAAGCCT,1.82,3.04,-0.37,0.441,1.34,1.72,-0.679,2.85,-0.272,1.78,1.39,1.89,0.87,0.61,3.17,1.24,-0.54,-0.182
TCGAGTAGGTTACCAATGGGGCATTCACCTTTCT,3.38,2.75,0.0374,0.508,0.0872,0.579,-0.637,1.1,-0.777,1.13,1.29,1.38,0.58,0.49,0.913,0.504,-0.317,-0.574
GCTACAGGGTCAGCTAGAGGCCAGAGTATGGAAA,1.26,1.75,-0.627,-0.389,1.43,3.1,-0.36,4,-0.208,4.32,3.3,6.74,5.02,1.48,4.32,3.23,0.349,0.386
CGAACCAGGTCATCCAGGACAGTGAATACATTGA,5.15,5.48,1.46,0.673,2.01,2.98,3.52,3.1,1.01,3.95,3.03,4.28,4.8,2.81,3.95,4.15,2.93,2.75
CTTTACGGGTCACTGACAGGTTATAGCATTTGGA,4.85,4.95,0.913,1.44,2.33,3.9,0.619,5.01,0.972,4.14,3.58,6.21,5.08,2.54,5.93,3.18,0.855,1.15
CCAACTAGGTCAAAGGTCAAAGTCGAGCCAACCA,8.37,8.87,4.39,5.12,5.23,7.1,1.86,8.64,3.1,5.72,5.33,9.03,7.43,3.14,10.2,4.82,1.79,3.47
ATATGTAGGTTAGCTGGGGTCATTCAGACTAGGC,6.68,6.23,2.15,1.68,2.64,6.34,4.08,5.73,1.52,2.96,3.87,4.18,2.91,2.27,5.35,5.18,3.18,5.47
TAGCCTAGGTCAGATCGGTCCAGTATACGCTATA,0.702,1.74,-0.14,-0.564,-0.166,2.34,-0.919,0.948,-0.74,2.78,1.89,2.06,3.2,-0.21,1.2,2.97,0.0173,0.23
TCACCAAGGTGAAAGGTCGTTGATGCACGCCTTG,3.13,4.81,0.292,0.0423,0.508,3.77,-0.165,4.87,-0.322,3.17,2.63,4.15,2,1.09,5.41,3.33,0.739,0.922
CCTCGGAGGAGAACAGGAGGTCAGAGCTGCCAGA,-0.418,0.248,-1.26,-1.78,1.58,1.87,0.761,2.19,0.495,1.95,2.87,2.04,1.63,-0.274,1.76,2.21,0.793,0.851
GATACAGGGTCAAGGCAAGAGTACGCGTATTGAT,2.89,4.14,1.59,0.74,2.69,3.78,0.428,4.61,1.12,4.62,3.45,5.5,5.14,2.63,6.28,3.72,1.16,2.31
ATATGTAGGTTATCGGTTCATTCAGTTTGCGCAT,7.25,7.09,4.06,4.75,2.66,3.48,11.4,1.73,1.25,1.32,1.17,1.39,0.882,2.4,1.66,1.27,1.08,5.79
